Among all 100,000 compounds or so, about 620 (0.62%) were called active. The entries come from a sample that favours actives as a whole. Values without a mark were called inactive. Rule for the calls: active = z-score of 3 or more in at least 2 runs; inactive = the rest.

This test in a line: TAR RNA-Tat peptide displacers, HIV-1, primary screen, biochemical, FRET, FAM/TAMRA-labeled Tat (AID 1259389). The conditions noted are these: HIV-1 TAR RNA, Tat peptide displacement FRET; hits give high values.
With `O=C(O)C1CSC(c2cccnc2)N1` (stereo not given), the z-score is 3.48 (active).

Take `c1ccc2sc(N3CCNCC3)nc2c1`: the z-score is -0.36.

For `CCC(CC)n1[nH]c(=O)c2c1NC(=O)CSC2c1ccc(Br)cc1` (stereo not given), the z-score is 0.25.

For the molecule `CC(=O)N[C@H]1CN2CC[C@H](O)[C@@H]2[C@@H](O)[C@@H]1O`, the z-score is 0.34.

As for `CC(C)(C)[C@]1(O)C[C@@H]2OC(=O)C[C@@]23C(=O)O[C@@H]2OC(=O)[C@H](O)[C@]213`, the z-score is 2.75.

For the molecule `C=CCOc1ccc(C2SCC(=O)Nc3n[nH]c(C)c32)cc1` (stereo not given), the z-score was 1.1.

`CCC1c2cccn2-c2ccccc2CN1C(=O)Nc1ccc(F)c(Cl)c1` (stereo not given): the z-score was 1.12.

Regarding `C#CCOc1ccc(C2SCC(=O)Nc3n[nH]c(C)c32)cc1OC` (stereo not given), the z-score was 1.62.

Take `Cc1nn2c3cc(N4CCNCC4)ccc3nc2c2ccccc12`: the z-score was 3.84 (active).

With `CN1CC=C(c2noc(CCC(=O)Nc3ccc(Cl)cn3)n2)CC1`, the z-score is 1.39.

Source of the values: PubChem BioAssay AID1259389 (Center for Chemical Genomics, University of Michigan, 2018).
